Structures are written as SMILES. About 4,000 (25%) of roughly 16,000 compounds were called active. About 26% were inconclusive and are not listed. The list is a sample of the results. Unmarked numbers belong to inactive results. Calls follow the shape of the dose curve; as a rule, active = well fitted curve in the direction sought with a large enough effect; inconclusive = small, poorly fitted or top-dose-only effect, or effect the other way; inactive = no such curve, though single readings can be large or run the other way.

As usually defined, the AC50 is the concentration at which the activity in the assay is half-maximal.
% is scaled to controls: 0 for no effect and ±100 for the full control effect.

The experiment deals with Cytochrome P450 2C9 (Homo sapiens) (UniProt P11712). The experiment can be described thus: Cytochrome panel assay with activity outcomes. Conditions: recombinant CYP, pro-luciferin dealkylation, luminescence, p450-cyp2c9; series mostly up to 57.1 µM; activity, negative = inhibition: at the top concentration.
Sequence of Cytochrome P450 2C9 (Homo sapiens) (P11712 whole entry, looked up): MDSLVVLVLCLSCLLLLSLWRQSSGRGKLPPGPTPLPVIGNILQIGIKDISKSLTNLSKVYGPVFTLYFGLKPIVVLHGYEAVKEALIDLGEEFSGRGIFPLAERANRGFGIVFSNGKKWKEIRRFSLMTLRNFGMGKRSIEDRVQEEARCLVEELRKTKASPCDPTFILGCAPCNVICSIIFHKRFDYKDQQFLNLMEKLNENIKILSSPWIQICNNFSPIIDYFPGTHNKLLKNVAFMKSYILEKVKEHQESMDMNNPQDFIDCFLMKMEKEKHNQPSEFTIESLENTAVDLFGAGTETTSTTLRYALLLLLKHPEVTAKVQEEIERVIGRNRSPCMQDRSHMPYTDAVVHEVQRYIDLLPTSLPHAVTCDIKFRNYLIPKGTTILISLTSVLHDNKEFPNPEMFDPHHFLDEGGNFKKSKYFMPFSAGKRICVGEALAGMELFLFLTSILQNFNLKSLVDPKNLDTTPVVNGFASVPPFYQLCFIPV
Turning to `CS(=O)(=O)N1CCC2(CC1)CN(C(=O)Nc1cccc(C#N)c1)C2`, the “activity, negative = inhibition” value was -4.82%. As for `c1ccc(C2OCC3(CO2)COC(c2ccccc2)OC3)cc1` (stereo not given), the “activity, negative = inhibition” value was -37.5%.

On to `c1ccc(CN2c3ccccc3-c3nc4ccccc4n3C2c2ccccn2)cc1` (stereo not given), for which the AC50 is 7.94 µM (active).

Consider `CCOC(=O)c1c(NC(=O)c2ccc(N3CCOCC3)c([N+](=O)[O-])c2)sc(C)c1C`, for which the “activity, negative = inhibition” value is -13.2%. For the compound `O=S(=O)(c1ccccc1)N1N=C(c2cccs2)CC1c1ccc(Br)cc1` (stereo not given), the AC50 was 1.41 µM (active).

Take `O=c1ccc(-c2ccccc2)n[nH]1`: the activity, negative = inhibition was 6.17% [at 11.4 µM]. Consider `COc1cccc(-c2nc(NCc3cccs3)c3ccccc3n2)c1`, for which the activity, negative = inhibition is -29.3% [at 2.29 µM].

With `O=C(NC1CCCCC1)C1CC=CCC1C(=O)OCC(Cl)=C(Cl)Cl` (stereo not given), the AC50 was 1.41 µM (active). Consider `CC(=O)OC[C@@H]1O[C@@H](O/N=C2/C[C@@H](O)[C@@H](O)[C@@H]3[C@@H]4C(=O)N(c5cccc(Oc6ccccc6)c5)C(=O)[C@H]4CC[C@@H]23)[C@H](OC(C)=O)[C@H](OC(C)=O)[C@@H]1OC(C)=O`, for which the “activity, negative = inhibition” value was 20.1% [at 11.4 µM]. Still for that read-out and setting: the value for `Cc1ccc(CCN2CC(C(=O)NCCN3CCCCCC3)CC2=O)cc1` (stereo not given) was -28.6%.

Take `O=C(c1ccccc1)[C@H](Nc1ccc2ccccc2c1)c1ccccc1`: the activity, negative = inhibition was -6.81% [at 11.4 µM]. For `Cn1c(-c2sc(=S)n(-c3ccccc3)c2N)nc2ccccc21`, the half-maximal activity concentration (AC50) is 2.51 µM (active). Consider `CN[C@@H]1[C@H](O[C@H]2[C@@H](O[C@@H]3[C@@H](O)[C@@H](O)[C@@H](N=C(N)N)[C@@H](O)[C@@H]3N=C(N)N)O[C@@H](C)[C@]2(O)CO)O[C@H](CO)[C@@H](O)[C@@H]1O`, for which the activity, negative = inhibition is 4.16% [at 25.6 µM]. Still for that read-out and setting: next, `COc1cccc([C@H]2Oc3ccc(OC)cc3/C(=N\O[C@@H]3O[C@H](COC(C)=O)[C@H](OC(C)=O)[C@H](OC(C)=O)[C@H]3OC(C)=O)[C@@H]2O)c1`: -12.6% [at 11.4 µM]; `Cc1cccc(Nc2cc(Cl)nc(SCC(=O)O)n2)c1C`: -23.8%. For the compound `CCCC[C@@H]1C[C@H]1C(NC(=O)c1ccccc1)c1ccccc1C(F)(F)F` (stereo not given in full), the AC50 was 1.26 µM (active). Turning to `CC(C)=NOCc1cccc(-c2cc(-c3ccccc3)no2)c1`, the AC50 is 3.98 µM (active). In the case of `CCOCC(=O)Nc1c(C(=O)Nc2ccccc2OC)oc2ccccc12`, the “activity, negative = inhibition” value was -15.3%. Regarding `COc1ccc(C(=O)Nc2ccc(C(=O)OCC(=O)c3ccccc3)cc2)cc1`, the “activity, negative = inhibition” value is -0.58%. On to `CCCCn1c(SCc2c(C)noc2C)nc2cc(S(N)(=O)=O)ccc21`, for which the AC50 was 10 µM (active). As to `O=c1cnc2cnc(Nc3ccccc3)nc2n1C[C@H]1CCCO1`, the “activity, negative = inhibition” value was -25.1%. `Cc1ccc2[nH]c3nc(CCCn4ccnc4-c4ccccc4)nnc3c2c1`: the activity, negative = inhibition was -17.6% [at 11.4 µM]. In the case of `Cc1nnsc1SC(C)C(=O)O` (stereo not given), the “activity, negative = inhibition” value was -4.21%. For `O[C@H](CNc1ccccn1)c1ccccc1`, the activity, negative = inhibition was -4.96% [at 11.4 µM]. Turning to `C[C@@H](C(=O)NCc1ccccn1)[C@H]1C[C@]1(C)[C@H](NC(=O)OCc1ccccc1)c1ccccc1`, the AC50 was 10 µM (active). As for `CC(C)c1ccc(NC(=O)N(CCc2nc3ccccc3[nH]2)C2CCCC2)cc1`, the half-maximal activity concentration (AC50) is 7.94 µM (active). The same measure, in the same setting: the value for `CCc1ccc(Nc2ncccc2C#N)cc1` was 17.8 µM (active); that for `CCOc1cc(/C=C2/C(=N)N3C=CSC3=NC2=O)ccc1OCCCOc1ccccc1C` was 0.631 µM (active).

Regarding `CCCC(=O)Nc1nc(C(=O)OCC)cs1`, the “activity, negative = inhibition” value was -26.8%.

`O=C(O)CN(CCN(CC(=O)O)CC(=O)O)CC(=O)O.[Mn]`: the activity, negative = inhibition is -0.525% [at 11.4 µM]. Still for that read-out and setting: next, `O=C(NCCCN1CCN(c2ccccc2F)CC1)C1CCC(=O)N1C1CCCCC1` (stereo not given): -1.7%; `Cc1sc(N)c(C(=O)c2cccc(C(F)(F)F)c2)c1C`: 21.8%. The same measure, in the same setting: the value for `O=C(O)CCCCCn1c(SCC(=O)N2CCCC2)nc2ccsc2c1=O` was -13.4%. Still for that read-out and setting: next, `N#Cc1cccc(NC(=O)N2CCCC3(CCN(C(=O)c4cc(C(F)(F)F)cc(C(F)(F)F)c4)CC3)C2)c1`: 1.82%. On to `O=C(/C=C/c1ccco1)Nc1ccc(Oc2ccccc2)cc1`, for which the AC50 was 5.01 µM (active). On to `CC(=O)NCCNc1nc(-c2ccc(N(C)C)cc2)nc2ccccc12`, for which the activity, negative = inhibition is -16.1% [at 2.29 µM]. The same measure, in the same setting: next, `COC(=O)N1CCC2(CCCN(Cc3ccccc3OC)C2)CC1`: -1.79%. On to `O=C(Nc1nc2ccccc2n1Cc1ccccc1)c1ccc(COc2ccccc2[N+](=O)[O-])o1`, for which the half-maximal activity concentration (AC50) is 2 µM (active). Turning to `O=C(c1csnn1)N1CCC2(CCCN(c3ccccc3)C2)CC1`, the AC50 is 7.94 µM (active). `O=c1c(C=Nc2ccc(Oc3ccccc3)cc2)c[nH]n1-c1cccc(Cl)n1`: the concentration at half-maximal activity (AC50) is 6.31 µM (active). On to `Cc1cc(O)c(-c2cc(O)c(C)cc2O)cc1O`, for which the AC50 is 1.26 µM (active). On to `O=C(c1cccc(F)c1)N1CCC[C@@]2(CCN(C(c3ccccc3)c3ccccc3)C2)C1`, for which the “activity, negative = inhibition” value was 8.73%. With `CNc1nc(-c2ccccc2CN(C)C)nc2ccccc12`, the activity, negative = inhibition was 4.11% [at 2.29 µM]. For `CCC/C=C(\CCC)C(NS(C)(=O)=O)c1ccccc1` (stereo not given), the “activity, negative = inhibition” value is -21.6%.

Turning to `COc1cccc(-c2nccc(-n3ccnc3)n2)c1`, the activity, negative = inhibition is -24.4% [at 2.29 µM].

`N[C@@H](COP(=O)(O)O)C(=O)O`: the “activity, negative = inhibition” value is 1.4%. Same read-out and setting: next, `COc1ccc(NC(=O)C2CC(=O)NC3=C2C(=O)CC(C)(C)C3)cc1` (stereo not given): -7.67%.

Take `CCCNC(=O)Nc1ccc2c(c1)nc(C)n2C`: the “activity, negative = inhibition” value is 5.83%. For the compound `Cc1nc2c(C#N)c(C)[nH]n2c(=O)c1Cc1ccccc1`, the AC50 was 7.08 µM (active). As for `COc1ccc(NC(=O)N2CC[C@@]3(CCCN(C(C)=O)C3)C2)cc1`, the “activity, negative = inhibition” value is 18.2%.

As to `O=C(O)c1nn(-c2ccc(Cl)cc2)c2c1C(=O)c1ccccc1C2=O`, the activity, negative = inhibition was -5.15% [at 11.4 µM]. Still for that read-out and setting: next, `COCCNc1ncnc2ccc(-c3cccc(OC)c3)cc12`: 26.2% [at 2.29 µM]; `CC(=O)NCCNc1ncncc1-c1ccccc1C(F)(F)F`: -11.4% [at 2.29 µM]; `CC(=O)NCCNc1ncnc2ccc(-c3ccccc3C(F)(F)F)cc12`: 5.92% [at 2.29 µM]. Take `Cn1c(SC2CCCCC2=O)nnc1-c1ccncc1` (stereo not given): the “activity, negative = inhibition” value was -27.1%.

Regarding `COC(=O)[C@H](C)[C@@H]1C[C@@]1(C)[C@@H](NC(=O)OCc1ccccc1)c1ccccc1`, the half-maximal activity concentration (AC50) was 5.01 µM (active).

For the compound `O=C(Cn1cnc2ccccc2c1=O)Nc1nnc(SCc2ccccc2)s1`, the AC50 is 8.91 µM (active). Consider `CN(CCO)c1nc(N)c2c(N)nc3c(c2c1C#N)CC(=O)N3C1CCCC1`, for which the concentration at half-maximal activity (AC50) was 1.41 µM (active). In the case of `COc1ccc(C(=O)N2CCC3(CCN(C(=O)Nc4cccc(F)c4)CC3)CC2)cc1`, the “activity, negative = inhibition” value was -1.3%. The same measure, in the same setting: next, `COc1ccc(C(=O)NC2(C(F)(F)F)C(=O)Nc3c2c(=O)[nH]c(=O)n3CCc2ccc(OC)c(OC)c2)cc1` (stereo not given): -20.4%.

The values above are taken from PubChem BioAssay AID1851 (National Center for Advancing Translational Sciences (NCATS), 2009).
